Most compounds without a hit are left out; they make up all but 9.5% or so of the library.
NPSR antagonist: neuropeptide S receptor (human) antagonism, cAMP. 220,000 compounds, 1% hits. Potency, µM (top dose mostly 38.3 µM), for inactives: at the top dose activity change, negative = inhibition, actives largely listed as inhibitors. CHO-NPSR cells, cAMP TR-FRET, antagonist mode. Q6W5P4; note: nearly all actives have a fitted effect of over 50% in size
Target sequence (Q6W5P4 whole entry, looked up): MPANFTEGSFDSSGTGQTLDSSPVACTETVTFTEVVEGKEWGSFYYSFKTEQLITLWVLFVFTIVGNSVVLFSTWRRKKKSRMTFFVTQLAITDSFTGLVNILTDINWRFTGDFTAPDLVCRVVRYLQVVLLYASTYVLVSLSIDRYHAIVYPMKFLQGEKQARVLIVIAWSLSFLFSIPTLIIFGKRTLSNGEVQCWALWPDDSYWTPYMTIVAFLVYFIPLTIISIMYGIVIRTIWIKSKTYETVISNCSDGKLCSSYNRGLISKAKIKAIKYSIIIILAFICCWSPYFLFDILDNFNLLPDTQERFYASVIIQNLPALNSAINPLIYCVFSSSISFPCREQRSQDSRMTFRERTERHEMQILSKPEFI
ALDH1A1 block: inhibitors of human aldehyde dehydrogenase 1A1. AID 1030. Potency, µM (highest dose often 75.3 µM), without a hit: at the highest dose activity, negative = inhibition, actives largely listed as inhibitors. 220,000 compounds, 7.3% hits. Purified ALDH1A1, NADH fluorescence, propionaldehyde substrate. P00352; active = well fitted inhibition curve with a large enough effect, not every such curve was filed as active; inconclusive = small, poorly fitted or top-dose-only effect, or another doubt; inactive = no such curve, though single readings can be large or run the other way;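 note: plate controls were no enzyme wells and a reference inhibitor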
Tau ThT inhib: tau fibrillization inhibition (ThT binding); 270,000 compounds, 2.1% hits; P10636; Potency, µM (series often up to 57.4 µM), for inactives: at the top dose activity, negative = inhibition, hits mostly inhibitors; recombinant tau K18 P301L, heparin-induced fibrillization, ThT fluorescence; note: nearly all actives have a fitted effect of over 55% in size
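Recombinant human tau K18 fragment […] carrying P301L, 15 uM unlabeled plus 0.24 uM Alexa 594-labeled, was fibrillized with 20 uM heparin in 100 mM sodium acetate pH 7 for 6 hr at 37 C; 30 uM ThT fluorescence read after 1 hr.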
Tau fluor counter: counter-screen for tau fibril formation inhibitors; tau K18 P301L (four-repeat tau fragment) Alexa594 fluorescence, heparin fibrillization; Potency, µM (highest dose often 57.7 µM), without a hit: at the top dose activity change, negative = decrease; 280,000 compounds, 0.93% hits; AID 1463; note: nearly all actives have a fitted effect of over 55% in size
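Human K18 P301L tau (15 uM unlabeled plus 0.24 uM Alexa 594-labeled, final) in 100 mM sodium acetate pH 7 was mixed with compound and 20 uM heparin and incubated 6 hr at 37 C.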
Tau FP inhib: blocks human tau fibril formation measured by polarization; K18 P301L tau heparin fibrillization, Alexa594 FP, 6 h; Potency, µM (highest dose often 57.7 µM), for the others: at the highest dose activity, negative = inhibition, hits mostly inhibitors; 280,000 compounds, 0.39% hits; AID 1468; note: nearly all actives have a fitted effect of over 55% in size
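FP of Alexa 594-tau after heparin (20 uM) induction. Substrate: human K18 P301L, 15 uM unlabeled, 0.24 uM labeled. Buffer 100 mM sodium acetate pH 7. 6 hr, 37 C.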
HPGD inh: inhibitors of human 15-hydroxyprostaglandin dehydrogenase (HPGD); purified HPGD, NADH fluorescence kinetic, PGE2 substrate; Potency, µM, for the others: at the top dose activity change, negative = inhibition, actives largely listed as inhibitors; 150,000 compounds, 4.3% hits; AID 894; active = well fitted inhibition curve with a large enough effect, not every such curve was filed as active; inconclusive = small, poorly fitted or top-dose-only effect, or another doubt; inactive = no such curve, though single readings can be large or run the other way
Target sequence (P15428 whole entry, looked up): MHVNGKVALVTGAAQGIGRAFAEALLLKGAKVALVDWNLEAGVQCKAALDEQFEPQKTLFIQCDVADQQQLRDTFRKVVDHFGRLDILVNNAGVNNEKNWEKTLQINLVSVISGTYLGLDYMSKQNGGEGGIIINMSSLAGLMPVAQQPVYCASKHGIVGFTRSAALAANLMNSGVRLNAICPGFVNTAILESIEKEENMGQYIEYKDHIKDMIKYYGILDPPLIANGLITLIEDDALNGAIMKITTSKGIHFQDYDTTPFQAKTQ
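NADH formation kinetics: reaction with 30 uM PGE2 and 1 mM NAD+ (final), 20 nM enzyme, Tris-HCl pH 8 with Tween 20, after 15 min compound preincubation at room temperature. Fluorescence change, last versus first of five reads.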
* = called active by the depositor; ? = inconclusive; . = not tested or not shown; [ ] = another dose, or the depositor's remark. Unless noted, calls come from the whole dose curve; as a rule, active = well fitted curve in the direction sought with a large enough effect; inconclusive = small, poorly fitted or top-dose-only effect, or another doubt; inactive = no such curve, though single readings can be large; an effect the other way counts as inactive or inconclusive. Unless noted, % is set by controls: 0 for no effect and ±100 for the full control effect; potency is the fitted concentration of half-maximal effect.

SMILES	NPSR antagonist	ALDH1A1 block	Tau ThT inhib	Tau fluor counter	Tau FP inhib	HPGD inh
O=C1[C@H]2[C@H](ON3CCCC[C@H]23)C(=O)N1c1ccc(Cl)cc1	21%	-3%	-4%	-5%	1%	.
C(=N\n1cnnc1)/c1cn(Cc2ccccc2)c2ccccc12	-12%[46.1 µM]	13µM*	-19%	-18%	3%	-18%
COc1cc(/C=C(\C#N)C(N)=O)cc(CSc2nc3ccccc3s2)c1O	.	?	?	?	-2%	40µM*
Cc1ccc(NC(=O)CN2C(=O)C(c3ccccc3)=NC23CCCCC3)cc1C	.	.	2%	-18%	-12%	.
O=C(Nc1ccc2c(c1)C(=O)N(c1ccccc1)C2=O)C1CCCO1 (stereo unspecified)	-14%[46.1 µM]	14µM*	-3%	-6%	-1%	-10%
COc1cc(CNc2ccc(N3CCN(C(C)=O)CC3)cc2)ccc1OCc1ccc(F)cc1	3%	?	?	-24%	-3%	.
O=C(CSc1nnc(-c2ccccn2)n1Cc1ccccc1)N1CCCC1	-7%[46.1 µM]	-11%	-6%	-9%	-9%	28µM*
CC(C)CCNC(=O)c1ccc(-c2ccccc2)cc1	-19%	4%	-3%	6%	2%	.
Cc1ccn2cc(CNC(=O)c3ccc(Br)o3)nc2c1	-4%[46.1 µM]	1%	-10%	-6%	6%	16µM*
CCCCCCCN1N=C(C)C(C(=O)c2ccccc2)C1=O (stereo unspecified)	?	-4%	-6%	0%	2%	0%
Cc1ccc[n+](-c2nc([O-])sc2/C=N/Nc2ccc([N+](=O)[O-])cc2)c1	-29%	.	14µM*	-24%	-4%	.
COc1ccc(NS(=O)(=O)c2ccc(S(=O)(=O)N3CCOCC3)cc2)cc1	3%	1.4µM*	4%	-4%	-5%	.
COc1cc(NC(=O)CN(C)C2CCCCC2)c(C)cc1[N+](=O)[O-]	2%	9%	-8%	-10%	7%	-7%
Cc1cnc(C(=O)Nc2cccc(S(=O)(=O)N(C)C)c2)cn1	-1%[46.1 µM]	?	-11%	-5%	-1%	-4%
COc1ccc(C(=O)NC(=S)Nc2cc(C)ccn2)cc1[N+](=O)[O-]	8%	0.32µM*	?	-1%	-1%	-9%
CC(C)CCCC(C)C1CCC2C3CC(O)[C@@]4(O)CC(O)CC[C@@]4(C)C3CC[C@@]12C (stereo partly specified)	.	7%	3%	-1%	-4%	-19%
CC(C)c1ccc(NC(=O)C2=NNC(=O)CC2)cc1	-25%	.	-5%	0%	-11%	.
Cc1ccc(C(=O)NCc2ccccc2)cc1Br	-4%	?	5%	-1%	-7%	25µM*
O=C(NC(=S)NNC(=O)[C@H]1C[C@@H]1c1ccccc1)c1ccc(F)cc1	-6%	25µM*	?	-14%	-2%	.
CC(=O)c1cccc(S(=O)(=O)N2CCCC(c3nc(-c4ccc(C)o4)no3)C2)c1 (stereo unspecified)	-1%[7.67 µM]	10µM*	?	-12%	1%	-27%
Cc1cc(C)nc(SCC(=O)OCN2C(=O)c3ccccc3C2=O)n1	3%[46.1 µM]	10µM*	-17%	-11%	-6%	-14%
Cc1cc(C)cc(NS(=O)(=O)c2cnc(Cl)c(Cl)c2)c1	?	3.5µM*	-19%	?	-1%	-10%
Cc1ccc(Nc2cc(=O)oc3ccccc23)c(C)c1	-20%[46.1 µM]	7%	-2%	1%	4%	-11%
CC(C)C(NS(=O)(=O)c1ccc2c(c1)oc(=O)n2C)C(=O)N1CCN(Cc2ccccc2)CC1 (stereo unspecified)	-3%[46.1 µM]	-1%	-1%	-1%	1%	-5%
O=C(NC1CCCCC1)C(c1ccc2ncccc2c1)N(Cc1ccc(F)cc1)C(=O)c1ccc2c(c1)OCCO2 (stereo unspecified)	13µM*	?	-7%	3%	6%	-5%
SMILES	NPSR antagonist	ALDH1A1 block	Tau ThT inhib	Tau fluor counter	Tau FP inhib	HPGD inh
CC(C)OC(=O)CSc1nnc(-c2cnccn2)n1-c1ccc(Cl)cc1	-17%[46.1 µM]	10µM*	11%	5%	-11%	-20%
O=C(CCN1CCN(CCO)CC1)Nc1ccc(C2CCCC2)cc1	8%	?	2%	5%	-2%	.
COc1ccc(OC)c(Nc2cc(C(=O)NCCCN3CCOCC3)c3ccccc3n2)c1	-2%[46.1 µM]	-3%	-17%	-27%	12%	-10%
CC1(C)N=C(N)N=C(N)N1c1cccc(CSc2ccccc2)c1	.	5%[13.5 µM]	.	.	.	-6%
COc1cccc(NC(=O)COC(=O)Cc2ccccc2[N+](=O)[O-])c1	-10%	?	-3%	-11%	5%	.
N/C(=N\OC(=O)c1ccc(Cl)c(Cl)c1)c1ccccn1	2%[46.1 µM]	12%	?	3%	0%	-13%
Cc1ccc(S(=O)(=O)N(C)Cc2ccc(C(=O)NN=C3C4CC5CC(C4)CC3C5)cc2)cc1	-5%[46.1 µM]	0.5µM*	?	-18%	-6%	.
CCOC(=O)c1c(S(=O)(=O)N2CCCC(C(=O)N3CCN(c4cccc(C)c4C)CC3)C2)c(C)n(C)c1C (stereo unspecified)	.	.	?	-13%	11%	.
COc1ccc(C(C)C)cc1S(=O)(=O)n1cnc(C)c1	-4%[46.1 µM]	?	-1%	-6%	4%	-28%
CCOC(=O)C1(CCCc2ccccc2)CCN(C(=O)Cc2nonc2C)CC1	28%	?	-6%	-3%	5%	.
CCOC(=O)C1CCN(C2CC(=O)N(c3cccc(Cl)c3)C2=O)CC1 (stereo unspecified)	-5%[46.1 µM]	20µM*	-4%	2%	-3%	-6%
COc1ccc(Cc2nnc(SCC(=O)N3CCc4ccccc4C3)o2)cc1	-6%[46.1 µM]	13µM*	?	-10%	4%	.
O=C(NC(=S)Nc1ccc(N2CCOCC2)c(Cl)c1)c1cncc(Br)c1	-4%	7.9µM*	?	?	8%	22µM*
CCN(CC)c1ccc(C2CC(=O)Nc3cc(OC)c(OC)cc32)cc1 (stereo unspecified)	-7%[46.1 µM]	13µM*	-5%	-17%	7%	-10%
COC(=O)[C@H](Cc1ccccc1)NC(=O)O[C@@H]1C(=O)c2ccc(OC)cc2O[C@H]1c1ccc2c(c1)OCO2	.	5%	1%	-7%	-4%	-9%
O=C1c2cccc3cccc(c23)C(=O)N1Cc1cccnc1	0%	.	4%	-2%	-3%	.
CCNC(=O)/N=C1/NC(=O)C(C(C)C)O1 (stereo unspecified)	1%[46.1 µM]	2%	3%	-3%	0%	-3%
O=C(O)c1ccc(N/N=C/C2=Cc3ccccc3OC2)cc1	-7%	.	4µM*	13µM*[quencher]	3%	.
CCOc1ccc(-c2cc(-c3nc(-c4cc(OC)c(OC)c(OC)c4)no3)[nH]n2)cc1Cl	.	.	?	-16%	7%	.
CCc1ccccc1NC(=O)Cn1c(=O)ccc2cc(S(=O)(=O)N3CCC(C)CC3)ccc21	.	.	4%	-6%	-5%	.
CCOC(=O)c1cccc(S(=O)(=O)N2CCOCC2)c1	2%	-1%	3%	0%	-4%	.
CCN1C(=O)/C(=C/C=C2/Sc3ccc4ccccc4c3N2CCO)SC1=S	-4%	-3%	?	?	-8%	-10%
